Source: PubChem BioAssay
Compounds with a hit are over-represented: about 7.3% of the library has one in this group of screens.
HCMV antiviral: human cytomegalovirus inhibition; HFF cells, HCMV-luciferase reporter, 72 h; stronger effect = lower value; activity change, negative = inhibition, % at 57.5 µM; 410,000 tested, 4.5% active; AID 1259415; in the data active means activity change below about -60%; inconclusive means no clear call, values can overlap the other calls; inactive means above about -39%
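Two compound doses tested in HFFs infected with HCMV-luciferase, MOI 1 PFU/cell, 72 h at 37C. Lysate luminescence read with OneGlo; data normalized against buffer-only and 10uM Salinomycin inhibitor controls.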
VACV mCherry inh: vaccinia inhibition (mCherry reporter) | Vaccinia virus mCherry reporter infection, fluorescence | AID 720579 | Potency, µM (doses to about 36.5 µM), for inactives: at the top dose activity change, negative = inhibition, actives largely listed as inhibitors | 310,000 tested, 0.63% active; calls by dose curve; tested in A549 cells; further: potency means the concentration at half of the fitted maximal effect; nearly all actives have a fitted effect of over 35% in size
Vaccinia Venus: inhibitors of vaccinia virus (Venus reporter). Vaccinia virus Venus reporter expression, fluorescence. AID 720580. 330,000 tested, 0.46% active. Potency, µM (doses to about 36.5 µM), inactives show at the highest dose activity change, negative = inhibition, most hits filed as inhibitors; calls by dose curve; tested in A549 cells; further: potency means the concentration at half of the fitted maximal effect; nearly all actives have a fitted effect of over 30% in size
HCV inhibitor: blocks hepatitis C virus. Huh7.5.1 HCVcc-Cre infection, luciferase reporter, 44 h. Potency, µM (doses to about 41.8 µM), without a hit: at the highest dose activity change, negative = inhibition, most hits filed as inhibitors. 340,000 tested, 3.4% active. AID 651820; active means well fitted inhibition curve with a large enough effect; inconclusive means small, poorly fitted or top-dose-only effect, or another doubt; inactive means no such curve, though single readings can be large or run the other way; further: potency means the concentration at half of the fitted maximal effect
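1,000 cells/well; 4 h culture; + compound; + HCVcc-Cre (~0.5 moi); 44 h; luciferase substrate, RT 15 min; read 15 sec.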
FMDV antiviral: blocks foot and mouth disease virus; FMDV antiviral cell-based qHTS; Potency, µM (top dose mostly 57.9 µM), without a hit: at the top dose activity change, negative = inhibition, hits mostly inhibitors; 410,000 tested, 1.2% active; AID 1159524; calls by dose curve; tested in HEK293T cells; further: read-out not given here; potency means the concentration at half of the fitted maximal effect; nearly all actives have a fitted effect of over 45% in size
Active calls of the source: *. On the % scale 0 is the no-effect control and ±100 the full control effect.

`Cc1nn(Cc2ccccc2)c2c1C(c1cccc(Cl)c1)C(C#N)=C(N)O2` (centres undefined) gave HCMV antiviral -60.2*, Vaccinia Venus -9.5%, HCV inhibitor inconclusive and FMDV antiviral inconclusive.
For CC(C(=O)N1CCCCC1)N1CCN(S(=O)(=O)c2ccc(Cl)cc2)CC1 (centres undefined) the results were HCMV antiviral 0.8, HCV inhibitor 12.6% and FMDV antiviral -16.4%.
`COc1cc2c(NC3CCN(C)CC3)nc(N3CCCN(C)CC3)nc2cc1OCCOCCN(C)C` gave VACV mCherry inh -23.1% and Vaccinia Venus -20.5%.
`CCCNC(=O)c1ccc(C)c(NC(=O)C2=C(C)OCCS2)c1` gave HCMV antiviral -77.2*, VACV mCherry inh -1.6%, Vaccinia Venus -18.2%, HCV inhibitor -2.1% and FMDV antiviral -4.5%.
Cc1cc(-c2ccc(C)c(S(=O)(=O)N(Cc3cccs3)C(C)C)c2)on1 was read as HCMV antiviral -77.0*, VACV mCherry inh -4.3%, Vaccinia Venus inconclusive and FMDV antiviral 0.0%.
`CCN(CC)S(=O)(=O)c1cccc(NC(=O)C(=O)c2c(-c3ccccc3)cc3ccccn23)c1` gave HCMV antiviral -75.3*, VACV mCherry inh inconclusive, Vaccinia Venus -20.7%, HCV inhibitor inconclusive and FMDV antiviral -8.4%.
Screening NC(C(=O)O)C1ON=C(Cl)C1O (centres undefined) returned HCMV antiviral -85.9*, VACV mCherry inh -8.2%, Vaccinia Venus -26.2%, HCV inhibitor inconclusive and FMDV antiviral -5.6%.
`CN(C)c1ccc2cc(S(=O)(=O)O)cc(O)c2c1` gave HCMV antiviral -100.3*, VACV mCherry inh inconclusive, Vaccinia Venus 7.7%, HCV inhibitor 30.9% and FMDV antiviral -10.5%.
Screening COc1cccc(/C=C2\Oc3ccc(O)cc3C2=O)c1O returned HCMV antiviral -29.5, VACV mCherry inh -4.6%, Vaccinia Venus 63.5%, HCV inhibitor -5.4% and FMDV antiviral 11.2µM*.
COc1cc2c(NC3CCN(C)CC3)nc(N3CCCN(C)CC3)nc2cc1OCCCCCCN(C)C was read as VACV mCherry inh 5.01µM* and Vaccinia Venus 7.08µM*.
Screening Cc1ccc(CNC(=O)CN(Cc2cccs2)C(=O)C2(C)CC(=O)N=C3C=CC=CN32)cc1 (centres undefined) returned HCMV antiviral -77.3*, VACV mCherry inh -8.0%, Vaccinia Venus -5.0%, HCV inhibitor -1.8% and FMDV antiviral -9.1%.
CCCCCCC(C)OC(=O)c1ccccc1C(=O)O (centres undefined) was read as HCMV antiviral inconclusive, VACV mCherry inh inactive, Vaccinia Venus -6.5%, HCV inhibitor 8.0% and FMDV antiviral -11.4%.
`O=C1CN(C(=O)CSc2nc(-c3ccccc3)cs2)c2ccccc2N1` gave HCMV antiviral -61.4*, VACV mCherry inh -27.9%, Vaccinia Venus -21.7%, HCV inhibitor inconclusive and FMDV antiviral inconclusive.
`C[C@@H]1CN([C@@H](C)CO)C(=O)c2cc(NC(=O)C3CC3)ccc2O[C@@H]1CN(C)Cc1ccc(Cl)c(Cl)c1` gave HCMV antiviral -29.1, VACV mCherry inh -28.8%, Vaccinia Venus inconclusive, HCV inhibitor inconclusive and FMDV antiviral -22.0%.
For COc1ccc(C2CC(c3ccccc3Cl)=NN2c2ccc(S(N)(=O)=O)cc2)cc1 (centres undefined) the results were HCMV antiviral 10.9, VACV mCherry inh 12.6µM*, Vaccinia Venus inconclusive, HCV inhibitor inconclusive and FMDV antiviral inconclusive.
Screening CCNc1nc(NCC)nc(-n2nc(C)cc2C)n1 returned HCMV antiviral inconclusive, VACV mCherry inh -26.8%, Vaccinia Venus -11.5% and HCV inhibitor inconclusive.
CCCCCCCCSC1=CC(=O)C(OC)=C(OC)C1=O was read as HCMV antiviral -87.3*, VACV mCherry inh -7.2%, Vaccinia Venus -7.8% and FMDV antiviral 17.8µM*.
`CCOc1cc(/C=C/c2ccc3cccc([N+](=O)[O-])c3n2)ccc1O` gave HCMV antiviral -99.3*, VACV mCherry inh inconclusive, Vaccinia Venus inconclusive, HCV inhibitor inconclusive and FMDV antiviral inconclusive.
O=C(CN1C(=O)NC2(CCCCCC2)C1=O)c1ccc(F)cc1 was read as HCMV antiviral -7.8, VACV mCherry inh -3.0%, Vaccinia Venus -11.5%, HCV inhibitor -4.9% and FMDV antiviral 23.9%.
